Screens (PubChem)
An excerpt weighted towards active compounds, which were near 2.7% of everything screened.
Tau ThT inhib – blocks human tau fibril formation measured by thioflavin T. P10636. recombinant tau K18 P301L, heparin-induced fibrillization, ThT fluorescence. Potency, µM (highest dose often 57.4 µM), for inactives: at the highest dose activity, negative = inhibition, usual class: inhibitors. 270,000 tested, 2.1% active; further: potency means the concentration at half of the fitted maximal effect; nearly all actives have a fitted effect of over 55% in size
Target sequence (P10636 561-689 P618L limits assumed): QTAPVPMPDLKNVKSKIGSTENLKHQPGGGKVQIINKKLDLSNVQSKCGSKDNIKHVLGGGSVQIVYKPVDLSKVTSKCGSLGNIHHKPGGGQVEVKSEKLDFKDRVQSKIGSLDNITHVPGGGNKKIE
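Heparin-induced fibrillization of the P301L-mutant K18 repeat-domain fragment of human tau was followed by ThT binding in quantitative high-throughput format.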
Tau fibril FP – tau fibrillization inhibition (FP); P10636; K18 P301L tau heparin fibrillization, Alexa594 FP, 6 h; Potency, µM (top dose mostly 57.7 µM), for the others: at the top dose activity, negative = inhibition, usual class: inhibitors; 280,000 tested, 0.39% active; AID 1468; further: potency means the concentration at half of the fitted maximal effect; nearly all actives have a fitted effect of over 55% in size
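Human tau K18 […] P301L fragment, 15 uM unlabeled plus 0.24 uM Alexa 594-labeled tau (final), with compound and 20 uM heparin in 100 mM sodium acetate pH 7; 6 hr at 37 C, then Alexa 594 FP read.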
FBPA coupling cs – coupling enzyme interference in Giardia aldolase counter-screen. coupling enzyme system counterscreen, AmpLite Red fluorescence. 290,000 tested, 0.67% active. AID 2472. activity change, negative = inhibition, % at 58.2 µM, hits read low; in the data active means activity change below about -30%
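Counterscreen of the coupled detection system alone, without aldolase: glyceraldehyde-3-phosphate coupling enzymes plus AmpLite Red readout. Compounds at 57.5 uM final, 10 min RT preincubation, 20 min RT reaction, fluorescence 525/598 nm.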
Tau fluor cs – counter-screen for tau fibril formation inhibitors | 280,000 tested, 0.93% active | Potency, µM (series often up to 57.7 µM), for inactives: at the highest dose activity change, negative = decrease | tau K18 P301L Alexa594 fluorescence, heparin fibrillization; further: potency means the concentration at half of the fitted maximal effect; nearly all actives have a fitted effect of over 55% in size
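Human tau K18 P301L (15 uM unlabeled, 0.24 uM Alexa 594-labeled) in 100 mM sodium acetate pH 7 with 20 uM heparin, 6 hr at 37 C. ThT 30 uM added, 1 hr ambient; Alexa 594 FP and total fluorescence read at 555/632 nm.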
Starred values were filed as active, the others as inactive; [ ] = dose if it differs, or a comment. Unless noted, the call rests on the fitted dose curve; in most records, active means well fitted curve in the direction sought with a large enough effect; inconclusive means small, poorly fitted or top-dose-only effect, or another doubt; inactive means no such curve, though single readings can be large; an effect the other way counts as inactive or inconclusive. On the % scale 0 is the no-effect control and ±100 the full control effect.

For O=C1NN(c2ccccc2)C(=O)/C1=C\c1ccc2c(c1)OCO2 the results were FBPA coupling cs -3.
O=c1cnc2cnc(N3CCOCC3)nc2n1C1CC1 was read as FBPA coupling cs 3.
CC(=O)Nc1cccc(NC(=O)Nc2ccc(C(C)=O)cc2)c1 was read as Tau ThT inhib 8%, Tau fibril FP 1%, FBPA coupling cs -1 and Tau fluor cs 3%.
Screening COC(=O)/C=C(\C)N=Nc1c(O)[nH]c2ccccc12 returned Tau ThT inhib 11µM*, Tau fibril FP -6%, FBPA coupling cs -8 and Tau fluor cs -20%.
For CC#CCN1c2ccccc2[C@]23C[C@@H](C(=O)OC)N(S(=O)(=O)c4ccc(OC)cc4)C2=NC(C(=O)OC)=C(C(=O)OC)[C@H]13 the results were Tau ThT inhib -12%[11.5 µM], Tau fibril FP 6%[11.6 µM], FBPA coupling cs -6 and Tau fluor cs -28%[11.6 µM].
`Cn1cnnc1Sc1ccc(C(=O)OCC(=O)Nc2cc(Cl)cc(Cl)c2)cc1[N+](=O)[O-]` gave Tau ThT inhib inconclusive, Tau fibril FP -4%, FBPA coupling cs 0 and Tau fluor cs 13µM*[quencher].
Cn1cnnc1Sc1ccc(C(=O)OCC(=O)Nc2ccccc2)cc1[N+](=O)[O-] was read as Tau ThT inhib -12%, Tau fibril FP 5%, FBPA coupling cs 0 and Tau fluor cs -15%.
Screening CC(=O)c1ccc(NC(=S)Nc2cccc3cnccc23)cc1 returned Tau ThT inhib inconclusive, Tau fibril FP -16%, FBPA coupling cs -62* and Tau fluor cs -23%.
COc1ccc(NC(=O)Cn2c(=O)n(-c3ccc(OC)cc3)c(=O)c3ccc(C(=O)NCc4ccc(C)cc4)cc32)cc1 was read as Tau ThT inhib 5%, Tau fibril FP inconclusive and Tau fluor cs -23%.
`CCc1nnc(NC(=O)CSc2nc3c(cc2C#N)CCCC3)s1` gave Tau ThT inhib 3.2µM*, Tau fibril FP 1%, FBPA coupling cs 2 and Tau fluor cs -19%.
For Cc1cc(N2CCCCC2)nc2ccc(NC(=O)/C=C/c3ccccc3OC(C)C)cc12 the results were Tau ThT inhib inconclusive, Tau fibril FP 13% and Tau fluor cs 7.1µM*[quencher].
For CCOC(=O)C1CCN(C(=O)c2c(C)oc3c2C(=O)c2ccccc2C3=O)CC1 the results were Tau ThT inhib -15%, Tau fibril FP -2%, FBPA coupling cs -47* and Tau fluor cs -18%.
`Cc1cc(C(=O)Nc2sc(C)c(C)c2C#N)no1` gave Tau ThT inhib inconclusive, Tau fibril FP 1%, FBPA coupling cs 4 and Tau fluor cs -7%.
Screening COC(=O)CCCC1=CC2=CC(=O)C(C)(OC(=O)c3cccs3)C(=O)C2=CN1CCCOC(C)C (configuration not stated) returned Tau ThT inhib inconclusive, Tau fibril FP -1%[11.6 µM], FBPA coupling cs -31* and Tau fluor cs -5%[11.6 µM].
CCCCOc1ccc(C2=NC(c3ccccc3)=Nc3ccc(OC)cc3N2)cc1 was read as Tau ThT inhib inconclusive, Tau fibril FP 6% and Tau fluor cs inconclusive.
For c1ccc(CSc2nnc(C3CCNCC3)o2)cc1 the results were Tau ThT inhib -5%, Tau fibril FP 0% and Tau fluor cs -2%.
`CC(C)c1ccc(C2C3CSCC=C3C(C#N)=C(N)C2(C#N)C#N)cc1` (configuration not stated) gave Tau ThT inhib inconclusive, Tau fibril FP -9%, FBPA coupling cs -2 and Tau fluor cs -22%.
`N#Cc1ccc(N/N=C/c2cn(-c3ccccc3)nc2-c2ccccc2)c([N+](=O)[O-])c1` gave Tau ThT inhib 8%, Tau fibril FP 1%, FBPA coupling cs 2 and Tau fluor cs 0%.
For O=C(Nc1cccc(Cl)c1)c1ccc(NCCCN2CCOCC2)c([N+](=O)[O-])c1 the results were Tau ThT inhib 14µM*, Tau fibril FP -9%, FBPA coupling cs 2 and Tau fluor cs inconclusive.
Cc1ccc2cc(C(c3nnnn3Cc3ccccc3)N3CCc4ccccc43)c(=O)[nH]c2c1C (configuration not stated) was read as Tau ThT inhib -15%, Tau fibril FP 7%, FBPA coupling cs -23 and Tau fluor cs -20%.
Screening COC1=C2C[C@@H](C)C[C@H](OC)[C@H](O)[C@@H](C)/C=C(\C)[C@H](OC(N)=O)[C@@H](OC)/C=C\C=C(/C)C(=O)NC(=CC1=O)C2=O returned FBPA coupling cs -65*.
